A selection: hits, their analogues and other compounds. The true share with any hit is near 3.1%.
GCN5L2 inh: inhibitors of human GCN5L2 histone acetyltransferase | hit rate 0.21% among 390,000 | Potency, µM (top dose mostly 58.9 µM), inactives show at the highest dose activity change, negative = inhibition, most hits filed as inhibitors | AID 504327 | GCN5L2 HAT assay, ThioGlo1 CoA-SH fluorescence | Q92830; note: potency is the fitted concentration of half-maximal effect
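Fluorescence readout, Ex340nm/Em540nm: ThioGlo1 (50uM final) reacts with free CoA thiol released as 20nM GCN5L2 acetylates H3(1-25) peptide (75uM) using acetyl-CoA (70uM). Compound and enzyme sat 15 min beforehand; 20 min room-temperature reaction.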
PLK1 PBD block: inhibitors of human PLK1 polo-box domain binding; AID 720504; Plk1 PBD binding of FITC phosphopeptide, fluorescence polarization; Potency, µM, for inactives: max response, negative = inhibition, hits mostly inhibitors; P53350; hit rate 2.8% among 360,000; note: potency is the fitted concentration of half-maximal effect; series mostly up to about 57 µM; nearly all actives have a fitted effect of over 65% in size
PI4K2A inh: PI4K2A (human) kinase inhibition | purified PI4K2A, ADP-Glo luminescence, 1 h; hits give low values | activity change, negative = inhibition, % at 76.9 µM | hit rate 0.13% among 420,000; in the data active = activity change below about -50%; inconclusive = mostly about -30% to -49%;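 note: -100% = wells without enzyme as full effect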
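PI4K2A activity was measured by ADP-Glo luminescence: enzyme (4 ug/mL stock) and phosphatidylinositol (1.2 mM stock) in Tris pH 7.5/MgCl2/EGTA/Triton X-100 buffer were reacted with ATP (300 microM stock) for one hour at ambient temperature.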
GLS inh: glutaminase GLS (human) inhibition | O94925 | GLS enzymatic activity, qHTS titration | Potency, µM (top dose mostly 45.5 µM), without a hit: at the highest dose activity change, negative = inhibition, most hits filed as inhibitors | hit rate 0.21% among 410,000; note: potency is the fitted concentration of half-maximal effect
Target sequence (O94925 whole entry, looked up): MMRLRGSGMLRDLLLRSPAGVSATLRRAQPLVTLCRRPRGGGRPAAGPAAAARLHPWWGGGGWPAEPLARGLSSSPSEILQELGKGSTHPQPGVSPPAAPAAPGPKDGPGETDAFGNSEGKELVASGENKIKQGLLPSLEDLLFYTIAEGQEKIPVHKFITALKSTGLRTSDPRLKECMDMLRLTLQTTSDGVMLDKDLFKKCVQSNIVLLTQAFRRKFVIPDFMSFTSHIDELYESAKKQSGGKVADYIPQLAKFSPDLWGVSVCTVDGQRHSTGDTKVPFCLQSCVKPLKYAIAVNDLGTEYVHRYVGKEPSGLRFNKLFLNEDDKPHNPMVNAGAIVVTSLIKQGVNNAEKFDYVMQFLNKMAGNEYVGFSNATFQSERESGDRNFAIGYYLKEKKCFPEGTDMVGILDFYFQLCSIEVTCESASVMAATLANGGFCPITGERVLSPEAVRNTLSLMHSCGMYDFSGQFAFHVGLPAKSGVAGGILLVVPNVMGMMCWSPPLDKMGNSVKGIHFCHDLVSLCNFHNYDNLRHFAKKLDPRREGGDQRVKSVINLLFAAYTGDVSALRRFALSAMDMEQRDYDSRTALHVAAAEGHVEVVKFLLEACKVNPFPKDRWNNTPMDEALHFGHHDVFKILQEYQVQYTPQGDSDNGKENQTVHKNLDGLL
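Compounds were pin-transferred onto hKGA, after which L-glutamine (1 mM solution) and a detection mix of glutamate oxidase, HRP and Amplex Red were added. Initial and 30 min RT fluorescence reads were collected.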
VDR inhibitor: vitamin D3 receptor (human) inhibition. Potency, µM, without a hit: max response, negative = inhibition, usual class: inhibitors. VDR-SRC2-3 peptide fluorescence polarization, 2 h. P11473. hit rate 0.93% among 400,000; note: potency is the fitted concentration of half-maximal effect
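Compounds are added to VDR with labelled SRC2-3 coactivator peptide and held 2 h at room temperature. Inhibition of the VDR–peptide interaction is then read as a change in fluorescence polarization.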
* = called active by the depositor; ? = inconclusive; . = no result given; [ ] = remark or other dose. Unless noted, calls come from the whole dose curve; as a rule, active = well fitted curve in the direction sought with a large enough effect; inconclusive = small, poorly fitted or top-dose-only effect, or another doubt; inactive = no such curve, though single readings can be large; an effect the other way counts as inactive or inconclusive. Unless noted, % is set by controls: 0 for no effect and ±100 for the full control effect.

SMILES	GCN5L2 inh	PLK1 PBD block	PI4K2A inh	GLS inh	VDR inhibitor
CCc1nnc(NCC(=O)N2CCc3ccccc32)s1	-5%	24µM*	?	13%	-13%
C=CCn1c(SCC(=O)c2ccc(CNC(C)=O)o2)nc2scc(C3CC3)c2c1=O	-16%	30µM*	-17	-15%	-15%
CCOc1c(OC(C)=O)ccc(/C=C2\N=C(SCC)SC2=O)c1[N+](=O)[O-]	-5%	30µM*	-9	47%	?
COc1ccc(N2C(=O)C(Cl)=C(N3CCOCC3)C2=O)cc1	1%	0%	-8	8%	28µM*
COC(=O)N1CCc2c(sc(NC(=O)C3COc4ccccc4O3)c2C(N)=O)C1 (centres undefined)	-10%	11µM*	-4	22%	89µM*
O=C(OC12CCCN(C1)/C(=C/c1ccc(Cl)cc1)C2)c1ccno1 (centres undefined)	.	.	-1	.	.
COC(=O)CCc1nc2ccccc2nc1OC	-4%	1%	-2	10%	-17%
CCCNC(=S)N1CCC(NC(=O)C2CCCCC2)CC1	-11%	24µM*	0	2%	?
COc1ccc(CCNC(=O)CC2SC(N)=NC2=O)cc1OC (centres undefined)	3%	21µM*	1	2%	?
CCc1cnc2c(c1SCc1c(F)cccc1Cl)c(=O)n(C)c(=O)n2C	-10%	.	-2	-9%	-5%
COc1ccc(/C=C2\C(=N)N3N=C(CC(=O)N4CCOCC4)SC3=NC2=O)cc1	-5%	-9%	-2	4%	-4%
COc1cccc(-c2ccc3ncnc(N4CCNCC4)c3c2)c1	-9%	.	.	.	?
Cc1cccc(CS(=O)(=O)Cc2ccc(C(=O)NCCc3ccccc3)o2)c1	-1%	27µM*	-5	12%	-18%
Cc1c(C(=O)N(Cc2ccccc2)C(C)C)oc2ccc(S(=O)(=O)N3CCOCC3)cc12	-6%	30µM*	6	11%	-12%
COc1ccc(-c2nnc3sc(C(C)N4C(=O)c5ccccc5C4=O)nn23)cc1 (centres undefined)	-7%	24µM*	-3	-8%	?
Cc1ccc(-c2nnc3sc(C4COc5ccccc5O4)nn23)cc1 (centres undefined)	-3%	-10%	2	-4%	2%
COc1ccc(C(C(=O)NC2CCCC2)N2CCc3ccccc32)cc1 (centres undefined)	-3%	-4%	-6	0%	-18%
CCOc1ccc(N(CC(=O)Nc2c(C)n(C)n(-c3ccccc3)c2=O)S(=O)(=O)c2ccc3c(c2)N(C(=O)C2CCC2)CC3)cc1	.	.	1	.	.
OCCCN1CCC2(CCC(c3ccccc3)CC2)C1 (centres undefined)	.	.	2	.	.
O=S(=O)(O)c1ccc2c(c1)-c1nc-2nc2[nH]c(nc3nc(nc4[nH]c(n1)c1ccc(S(=O)(=O)O)cc41)-c1ccc(S(=O)(=O)O)cc1-3)c1ccc(S(=O)(=O)O)cc21	0.63µM*	.	.	.	25µM*
Cc1cc(F)ccc1S(=O)(=O)Nc1ncnc2sc3c(c12)CCC3	-4%	17µM*	1	0%	-7%
CC1=CCC2C(=O)N(c3ccc(C(=O)N4CCCCCC4)cc3)C(=O)C2C1 (centres undefined)	-7%[0.501 µM]	17µM*	-3	22%	-18%
O=C(CSc1nnc(-c2ccc(Cl)cc2)o1)N1CCOCC1	-3%	1%	2	-10%	17%
COc1ccc(-c2nnc3n2N=C(c2cccc([N+](=O)[O-])c2)CS3)cc1	.	.	-2	.	.
Oc1ccc2cccnc2c1	-11%	27µM*	-5	20%	-6%
O=C(O)COc1ccc(-c2nccc(-c3ccccn3)n2)cc1	-3%	19µM*	-3	0%	-29%
COc1ccccc1N1CCN(C(=O)CSc2nc(-c3ccccc3)cc(=O)[nH]2)CC1	-5%	-8%	6	29%	-5%
COc1ccc2c(c1)CO[C@H]([C@H](O)CO)[C@H]2/C=C/c1ccccc1	.	.	1	.	.
Cn1c(=O)n(Cc2ccccc2Cl)c2ccccc21	24%	17µM*	0	-10%	?

From PubChem BioAssay
